Measurements: PubChem BioAssay AID1159580 (chemical genetic matrix, 2015)
Screen size: about 5,500 compounds; about 2,000 (36%) were called active. Not shown: some 18% with an inconclusive outcome. Cut-off read from the data, not from the text of the source: active = normalized growth mostly below about 0.91 (no sharp cut-off); inconclusive = no clear call, values can overlap the other calls; inactive = mostly above about 0.92. The list shows a part of the results.

Assay: chemical genetic growth profiling, strain panel (AID 1159580);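 note: tested at 20 µM; growth read once vehicle control cultures reached saturation at 30 °C; 1 = growth at the plate median or of vehicle wells; lower values mean less growth of the strain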
Details: S. cerevisiae deletion strains, growth OD

Measured: normalized growth

O=C(O)[C@@H](S)[C@@H](S)C(=O)O
inactive: locus YAL030W, strain snc1, active compounds read low 0.975 | locus YBL061C, strain skt5, active compounds read low 0.967 | locus YBR023C, strain chs3, active compounds read low 0.962 | locus YBR171W, strain sec66, active compounds read low 0.976 | locus YCL011C, strain gbp2, active compounds read low 0.921 | locus YCL016C, strain dcc1, active compounds read low 0.945 | locus YCL061C, strain MRC1, active compounds read low 0.936 | locus YCL069W, strain vba3, active compounds read low 0.953 | locus YCR088W, strain abp1, active compounds read low 0.971 | locus YDL005C, strain med2, active compounds read low 1 | locus YDL040C, strain nat1, active compounds read low 0.971 | locus YDR001C, strain nth1, active compounds read low 0.971 | locus YDR159W, strain sac3, active compounds read low 0.91 | locus YDR195W, strain ref2 1.01 | locus YDR297W, strain sur2, active compounds read low 0.975 | locus YDR334W, strain swr1, active compounds read low 0.958 | locus YEL003W, strain gim4, active compounds read low 0.962 | locus YEL037C, strain rad23, active compounds read low 0.953 | locus YEL061C, strain CIN8 (second series), active compounds read low 0.977 | locus YER015W, strain faa2, active compounds read low 0.958 | locus YER016W, strain bim1, active compounds read low 0.952 | locus YER111C, strain swi4, active compounds read low 0.965 | locus YGL167C, strain pmr1, active compounds read low 0.976 | locus YGL227W, strain vid30, active compounds read low 0.978 | locus YHR142W, strain chs7, active compounds read low 0.937 | locus YJL092W, strain hpr5, active compounds read low 0.932 | locus YJL095W, strain BCK1 (second series), active compounds read low 0.973 | locus YJL115W, strain asf1, active compounds read low 0.969 | locus YJL129C, strain trk1, active compounds read low 0.982 | locus YJL154C, strain vps35, active compounds read low 0.979 | locus YJL164C, strain tpk1, active compounds read low 0.966 | locus YJL187C, strain SWE1, active compounds read low 0.979 | locus YKL160W, strain elf1, active compounds read low 0.974 | locus YKR026C, strain gcn3, active compounds read low 0.978 | locus YKR091W, strain srl3, active compounds read low 0.977 | locus YLL026W, active compounds read low 0.932 | locus YLL041C, strain sdh2, active compounds read low 0.978 | locus YLR027C, strain aat2, active compounds read low 0.938 | locus YLR221C, strain rsa3, active compounds read low 0.919 | locus YLR258W, strain gsy2, active compounds read low 0.93 | locus YLR262C, strain YPT6 (second series), active compounds read low 0.898 | locus YLR342W, strain FKS1, active compounds read low 0.964 | locus YLR384C, strain iki3, active compounds read low 0.979 | locus YML120C, strain ndi1, active compounds read low 0.987 | locus YMR125W, strain sto1, active compounds read low 0.951 | locus YMR129W, active compounds read low 0.963 | locus YMR231W, strain pep5, active compounds read low 0.982 | locus YNL209W, strain ssb2, active compounds read low 0.974 | locus YNL248C, strain rpa49, active compounds read low 0.926 | locus YNL322C, strain KRE1 (second series), active compounds read low 0.97 | locus YNR049C, strain mso1, active compounds read low 0.941 | locus YOR001W, strain rrp6, active compounds read low 0.992 | locus YOR070C, strain gyp1, active compounds read low 0.961 | locus YOR080W, strain dia2, active compounds read low 0.968 | locus YOR083W, strain WHI5, active compounds read low 0.924 | locus YOR265W, strain rbl2, active compounds read low 0.976 | locus YPL078C, strain atp4, active compounds read low 0.96 | locus YPL106C, strain sse1, active compounds read low 0.931 | locus YPL240C, strain hsp82, active compounds read low 0.987
active: locus YAL021C, strain ccr4, active compounds read low 0.545 | locus YAL026C, strain drs2, active compounds read low 0.836 | locus YBR009C, strain hhf1, active compounds read low 0.875 | locus YBR231C, strain swc5, active compounds read low 0.887 | locus YBR279W, strain paf1, active compounds read low 0.922 | locus YDR069C, strain doa4, active compounds read low 0.681 | locus YDR137W, strain rgp1, active compounds read low 0.73 | locus YDR335W, strain msn5, active compounds read low 0.911 | locus YDR392W, strain spt3, active compounds read low 0.532 | locus YER155C, strain BEM2 (second series), active compounds read low 0.662 | locus YFR010W, strain ubp6, active compounds read low 0.828 | locus YGL173C, strain kem1, active compounds read low 0.892 | locus YGL240W, strain doc1, active compounds read low 0.886 | locus YGL253W, strain hxk2, active compounds read low 0.678 | locus YHR013C, strain ard1, active compounds read low 0.533 | locus YHR027C, strain rpn1, active compounds read low 0.885 | locus YHR030C, strain SLT2, active compounds read low 0.337 | locus YHR079C, strain IRE1, active compounds read low 0.426 | locus YJL095W, strain BCK1, active compounds read low 0.413 | locus YJL166W, strain qcr8, active compounds read low 0.859 | locus YJR066W, strain TOR1, active compounds read low 0.417 | locus YLL001W, strain dnm1, active compounds read low 0.888 | locus YLR113W, strain HOG1, active compounds read low 0.443 | locus YLR320W, strain mms22, active compounds read low 0.798 | locus YLR357W, strain rsc2, active compounds read low 0.798 | locus YLR370C, strain arc18, active compounds read low 0.81 | locus YMR058W, strain fet3, active compounds read low 0.832 | locus YMR205C, strain PFK2, active compounds read low 0.808 | locus YNL071W, strain lat1, active compounds read low 0.695 | locus YNL183C, strain NPR1, active compounds read low 0.516 | locus YOR106W, strain vam3, active compounds read low 0.496 | locus YOR231W, strain MKK1, active compounds read low 0.324 | locus YOR270C, strain vph1, active compounds read low 0.357 | locus YOR290C, strain snf2, active compounds read low 0.722 | locus YPL051W, strain arl3, active compounds read low 0.899 | locus YPL256C, strain CLN2, active compounds read low 0.474
